Records with an inconclusive call do not appear. Activity calls are given as the source filed them. Unless noted, the call rests on the fitted dose curve; in most records, active means well fitted curve in the direction sought with a large enough effect in the repeat runs; inconclusive means weak or mixed curves; inactive means no such curve, though single readings can be large; an effect the other way counts as inactive or inconclusive.
What was measured:
[1] = qHTS assay to identify small molecule antagonists of the sonic hedgehog signaling (Shh) pathway (AID 1259369; calls by dose curve; further: nearly all actives have a fitted effect of over 45% in size; further: potency means the concentration at half of the fitted maximal effect)
Method in brief: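 Read-out is luminescence from a firefly luciferase gene controlled by the Gli1 response element, in 3T3Gli1-Luc cells pre-incubated 4hr then exposed to compounds and conditioned medium for 24hr.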

[2] = target: Estrogen receptor beta (Homo sapiens) (UniProt Q92731); assay: qHTS assay to identify small molecule agonists of the estrogen receptor beta (ER-beta) signaling pathway (AID 1259377; active means well fitted activation curve with a large enough effect in the signal ratio in the repeat runs, not every such curve was filed as active; the % refers to the signal ratio)
Chain of Estrogen receptor beta (Homo sapiens) (Q92731 whole entry, looked up): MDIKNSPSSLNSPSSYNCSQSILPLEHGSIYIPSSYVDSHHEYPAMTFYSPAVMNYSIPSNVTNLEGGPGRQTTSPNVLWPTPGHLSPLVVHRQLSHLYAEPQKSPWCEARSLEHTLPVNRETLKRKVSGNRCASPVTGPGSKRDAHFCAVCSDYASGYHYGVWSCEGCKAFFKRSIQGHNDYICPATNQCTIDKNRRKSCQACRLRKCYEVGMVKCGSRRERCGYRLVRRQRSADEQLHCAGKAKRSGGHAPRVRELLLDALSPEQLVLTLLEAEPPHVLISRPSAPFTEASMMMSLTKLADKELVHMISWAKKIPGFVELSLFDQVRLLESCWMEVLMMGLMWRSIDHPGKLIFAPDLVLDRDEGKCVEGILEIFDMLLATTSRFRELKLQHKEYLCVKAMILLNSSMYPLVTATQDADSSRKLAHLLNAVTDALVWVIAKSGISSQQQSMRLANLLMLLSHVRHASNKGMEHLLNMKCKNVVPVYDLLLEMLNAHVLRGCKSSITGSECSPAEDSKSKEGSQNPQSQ
Method in brief: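 Beta-lactamase reporter readout: fluorescence of LiveBLAzer B/G FRET substrate after 2 h at room temperature, following 16 h compound treatment of ER-beta-UAS-bla HEK293T cells at 37C in 2% charcoal-stripped FBS medium.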

[3] = target: Estrogen receptor beta (Homo sapiens) (UniProt Q92731); assay: qHTS assay to identify small molecule antagonists of the estrogen receptor beta (ER-beta) signaling pathway (AID 1259378; active means well fitted inhibition curve with a large enough effect in the signal ratio in the repeat runs, not every such curve was filed as active; the % refers to the signal ratio)
Method in brief: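 ER-beta-UAS-bla HEK293T (GripTite) cells in 2% charcoal-stripped FBS medium were preincubated 6 hr at 37C, dosed with compound, then stimulated with 1 nM E2 (final) for 16 hr; beta-lactamase reporter read by B/G FRET fluorescence after 2 hr substrate loading.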

[4] = qHTS assay to identify small molecule agonists of the androgen receptor (AR) signaling pathway in the presence of an antagonist - cell viability counter screen (AID 1259379);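 further: MDA-kb2 human breast cancer cells carrying an MMTV luciferase reporter; series mostly up to about 92 µM; nearly all actives have a fitted effect of over 25% in size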
Method in brief: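 Each compound was tested at 15 concentrations on MDA-kb2 cells in the presence of 3.0uM nilutamide. Viability was measured by CellTiter-Fluor fluorescence after a 16 hr incubation at 37C in a CO2-free atmosphere.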

[5] = qHTS assay to identify small molecule antagonists of the estrogen receptor beta (ER-beta) signaling pathway - cell viability counter screen (AID 1259382); further: series mostly up to about 92 µM; nearly all actives have a fitted effect of over 55% in size
Method in brief: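 CellTiter-Glo ATP luminescence measured after the LiveBLAzer read in the same wells; ER-beta-UAS-bla HEK293T cells, 16 hr compound treatment with 1nM 17-beta-estradiol agonist at 37C, 5% CO2.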

[6] = target: Estrogen receptor (Homo sapiens) (UniProt P03372); assay: qHTS assay to identify small molecule agonists of the estrogen receptor alpha (ER-alpha) signaling pathway in the presence of an antagonist (AID 1259383; calls by dose curve; further: top concentration of the series differs between compounds; nearly all actives have a fitted effect of over 15% in size)
Chain of Estrogen receptor (Homo sapiens) (P03372 whole entry, looked up): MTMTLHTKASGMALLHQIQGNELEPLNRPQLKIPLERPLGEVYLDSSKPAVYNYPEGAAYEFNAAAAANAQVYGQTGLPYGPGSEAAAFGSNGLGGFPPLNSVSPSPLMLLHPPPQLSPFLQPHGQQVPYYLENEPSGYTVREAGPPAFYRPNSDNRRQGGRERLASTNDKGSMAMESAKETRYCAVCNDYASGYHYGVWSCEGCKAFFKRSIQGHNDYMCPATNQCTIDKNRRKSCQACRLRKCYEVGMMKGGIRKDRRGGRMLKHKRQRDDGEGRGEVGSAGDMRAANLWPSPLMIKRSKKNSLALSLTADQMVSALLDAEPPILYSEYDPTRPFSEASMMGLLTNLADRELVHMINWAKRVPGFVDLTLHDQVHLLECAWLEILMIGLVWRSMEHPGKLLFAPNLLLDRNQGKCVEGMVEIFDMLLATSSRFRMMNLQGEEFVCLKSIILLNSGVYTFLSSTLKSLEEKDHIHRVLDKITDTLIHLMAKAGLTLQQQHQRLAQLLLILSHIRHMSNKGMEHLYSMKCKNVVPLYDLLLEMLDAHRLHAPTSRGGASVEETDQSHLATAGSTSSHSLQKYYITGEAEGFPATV
Method in brief: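 Luminescent ERE-luciferase reporter, VM7Luc4E2 cells (endogenous ER-alpha); 10.0nM ICI-182,780 final; 15-point compound titration; 22hr at 37C; ONE-Glo, 30min RT.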

[7] = target: Thyrotropin receptor (Homo sapiens) (UniProt P16473); assay: qHTS assay to identify small molecule antagonists of the thyroid stimulating hormone receptor (TSHR) signaling pathway (AID 1259385; calls by dose curve; further: nearly all actives have a fitted effect of over 20% in size)
Chain of Thyrotropin receptor (Homo sapiens) (P16473 whole entry, looked up): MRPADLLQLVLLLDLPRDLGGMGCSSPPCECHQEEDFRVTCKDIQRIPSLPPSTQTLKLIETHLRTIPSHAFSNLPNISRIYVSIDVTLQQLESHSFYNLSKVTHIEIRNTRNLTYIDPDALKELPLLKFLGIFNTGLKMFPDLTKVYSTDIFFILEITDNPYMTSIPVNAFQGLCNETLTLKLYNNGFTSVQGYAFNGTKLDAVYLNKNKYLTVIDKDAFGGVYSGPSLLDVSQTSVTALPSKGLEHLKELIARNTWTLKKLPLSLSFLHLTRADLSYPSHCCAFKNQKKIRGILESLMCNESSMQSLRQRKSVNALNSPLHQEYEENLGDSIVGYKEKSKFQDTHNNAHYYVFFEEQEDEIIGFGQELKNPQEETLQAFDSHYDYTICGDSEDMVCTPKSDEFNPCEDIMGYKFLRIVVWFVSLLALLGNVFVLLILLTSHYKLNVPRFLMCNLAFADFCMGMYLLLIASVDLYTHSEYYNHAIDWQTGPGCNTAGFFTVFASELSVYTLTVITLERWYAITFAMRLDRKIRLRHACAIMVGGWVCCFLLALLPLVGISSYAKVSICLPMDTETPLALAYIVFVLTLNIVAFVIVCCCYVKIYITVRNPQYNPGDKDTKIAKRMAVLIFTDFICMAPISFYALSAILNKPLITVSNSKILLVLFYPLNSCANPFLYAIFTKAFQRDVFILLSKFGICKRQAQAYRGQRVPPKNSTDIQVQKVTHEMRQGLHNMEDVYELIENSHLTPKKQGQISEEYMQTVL
Method in brief: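 TSHR-HEK293 cells were plated and held 18 h at 37C/5% CO2, then given compound plus Ro20-1724 and stimulated with TSH at 1.5 ng/mL final. After 30 min at room temperature, cAMP was detected with cAMP-d2/anti-cAMP-cryptate (1 h) by fluorescence.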

[8] = qHTS assay to identify small molecule agonists of the estrogen receptor alpha (ER-alpha) signaling pathway in the presence of an antagonist - cell viability counter screen (AID 1259386);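 further: series mostly up to about 92 µM; cells exposed to compounds for 22 h at 37 °C before the viability read; nearly all actives have a fitted effect of over 30% in size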
Method in brief: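 Using estrogen-depleted VM7Luc4E2 cells, the 15-concentration compound series was applied together with 10.0nM ICI-182,780 and incubated 22hr at 37C/5% CO2. Cell viability was then scored by CellTiter-Fluor.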

[9] = target: Progesterone receptor (Homo sapiens) (UniProt P06401); assay: qHTS assay to identify small molecule agonists of the progesterone receptor (PR) signaling pathway (AID 1346784; calls by dose curve; further: nearly all actives have a fitted effect of over 30% in size)
Chain of Progesterone receptor (Homo sapiens) (P06401 whole entry, looked up): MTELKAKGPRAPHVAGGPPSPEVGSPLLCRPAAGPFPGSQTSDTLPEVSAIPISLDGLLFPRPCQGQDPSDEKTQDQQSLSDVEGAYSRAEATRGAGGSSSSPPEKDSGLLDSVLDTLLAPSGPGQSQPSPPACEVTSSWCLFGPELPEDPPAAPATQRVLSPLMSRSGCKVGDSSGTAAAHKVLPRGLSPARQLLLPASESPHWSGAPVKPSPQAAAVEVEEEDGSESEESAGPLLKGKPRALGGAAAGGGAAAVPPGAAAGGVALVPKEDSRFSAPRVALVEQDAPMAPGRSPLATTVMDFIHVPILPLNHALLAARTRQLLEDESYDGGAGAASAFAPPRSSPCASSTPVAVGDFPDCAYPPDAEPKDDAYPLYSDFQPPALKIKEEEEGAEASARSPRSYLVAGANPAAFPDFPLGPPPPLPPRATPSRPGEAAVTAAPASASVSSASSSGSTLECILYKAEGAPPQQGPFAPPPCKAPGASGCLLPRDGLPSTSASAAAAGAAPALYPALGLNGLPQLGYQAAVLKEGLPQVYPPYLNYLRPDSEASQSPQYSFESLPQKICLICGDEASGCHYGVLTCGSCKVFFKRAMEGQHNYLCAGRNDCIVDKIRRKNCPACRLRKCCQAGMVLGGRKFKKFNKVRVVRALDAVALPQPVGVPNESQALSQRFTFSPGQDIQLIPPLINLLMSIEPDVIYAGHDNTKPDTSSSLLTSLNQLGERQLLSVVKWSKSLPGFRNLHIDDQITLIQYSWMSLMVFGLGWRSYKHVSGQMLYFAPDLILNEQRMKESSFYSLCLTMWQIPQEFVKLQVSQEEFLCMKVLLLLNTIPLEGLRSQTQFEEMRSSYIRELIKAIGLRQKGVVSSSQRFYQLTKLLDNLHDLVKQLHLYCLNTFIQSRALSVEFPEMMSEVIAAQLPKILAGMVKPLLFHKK
Method in brief: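 HEK 293T PR-UAS-bla reporter cells, 2% charcoal-stripped FBS; 6 hr settle at 37C/5% CO2, compound (DMSO) 16 hr, LiveBLAzer B/G FRET substrate 2 hr RT, fluorescence intensity read.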

[10] = target: Progesterone receptor (Homo sapiens) (UniProt P06401); assay: qHTS assay to identify small molecule antagonists of the progesterone receptor (PR) signaling pathway (AID 1346795; active means well fitted inhibition curve with a large enough effect in the signal ratio in the repeat runs, not every such curve was filed as active; the % refers to the signal ratio; further: potency means the concentration at half of the fitted maximal effect)
Method in brief: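 Beta-lactamase reporter, HEK293T PR-UAS-bla line; 2% charcoal-stripped FBS; 6 hr pre-incubation, 37C/5% CO2. Compound + R5020 1 nM final, 16 hr. LiveBLAzer B/G FRET substrate, 2 hr RT; fluorescence intensity read.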

[11] = qHTS assay to identify small molecule antagonists of the TGF-beta/Smad signaling pathway - cell viability counter screen (AID 1346824); further: nearly all actives have a fitted effect of over 50% in size
Method in brief: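 SBE-bla HEK 293T cells were plated overnight at 37 C, then given compounds in DMSO plus TGF-beta1 (added as 0.25 ng/mL solution) for 5 hr. After the bla read, CellTiter-Glo was added to the same wells and luminescence read after 30 min at room temperature.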

[12] = qHTS assay to identify small molecule agonists of the TGF-beta/Smad signaling pathway - cell viability counter screen (AID 1346829); further: top concentration of the series differs between compounds; nearly all actives have a fitted effect of over 45% in size
Method in brief: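 Luminescence from CellTiter-Glo, read after a 30 min room-temperature incubation, gives cell viability of SBE-bla HEK 293T cells treated 5 hr with compounds at 37 C.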

[13] = qHTS assay to identify small molecule agonists of the TGF-beta/Smad signaling pathway (AID 1346859; active means well fitted activation curve with a large enough effect in the signal ratio in the repeat runs, not every such curve was filed as active; the % refers to the signal ratio; further: series mostly up to about 77 µM)
Method in brief: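 Read-out: fluorescence at 460 and 530 nm (405 nm excitation) after a 2 hr room-temperature incubation with beta-lactamase FRET substrate. SBE-bla HEK 293T cells had been treated with test compounds for 5 hr at 37 C.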

[14] = target: Thyrotropin-releasing hormone receptor (Homo sapiens) (UniProt P34981); assay: qHTS assay to identify small molecule antagonists of the thyrotropin-releasing hormone receptor (TRHR) signaling pathway (AID 1346877; active means well fitted inhibition curve with a large enough effect in the repeat runs, not every such curve was filed as active; further: series mostly up to about 51 µM)
Chain of Thyrotropin-releasing hormone receptor (Homo sapiens) (P34981 whole entry, looked up): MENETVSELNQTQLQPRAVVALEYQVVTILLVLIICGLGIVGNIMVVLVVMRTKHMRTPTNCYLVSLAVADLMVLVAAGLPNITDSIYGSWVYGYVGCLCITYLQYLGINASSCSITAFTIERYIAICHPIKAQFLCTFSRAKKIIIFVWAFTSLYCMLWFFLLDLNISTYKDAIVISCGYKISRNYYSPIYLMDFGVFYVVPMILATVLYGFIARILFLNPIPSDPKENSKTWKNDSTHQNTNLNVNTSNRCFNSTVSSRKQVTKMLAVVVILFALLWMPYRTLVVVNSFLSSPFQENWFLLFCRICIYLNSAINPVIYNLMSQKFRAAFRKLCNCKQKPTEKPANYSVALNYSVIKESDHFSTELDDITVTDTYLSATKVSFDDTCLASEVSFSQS
Method in brief: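 Calcium signal in dye-loaded TRHR/HEK293 cells; compounds added 5 min before TRH (1 nM final); fluorescence monitored 3 min at 1 s steps.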

[15] = target: Thyrotropin-releasing hormone receptor (Homo sapiens) (UniProt P34981); assay: qHTS assay to identify small molecule agonists of the thyrotropin-releasing hormone receptor (TRHR) signaling pathway (AID 1346891; calls by dose curve;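 further: HEK293 cells expressing TRHR with calcium dye readout; series mostly up to about 58 µM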)
Method in brief: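 HEK293/TRHR cells, 1500 per well, 18 h 37 °C; Ca dye 2 h 37 °C; pin-tool compound addition (agonist mode); kinetic fluorescence 3 min, 1 s reads; 15 concentrations, triplicate.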

[16] = qHTS assay to identify small molecule agonists of the estrogen receptor beta (ER-beta) signaling pathway - cell viability counter screen (AID 1259380); further: nearly all actives have a fitted effect of over 30% in size
Method in brief: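 Compounds dissolved in DMSO were pin-transferred onto ER-beta-UAS-bla HEK293T cells that had settled 6 hr, and exposure ran 16 hr at 37C. Following the reporter read, CellTiter-Glo luminescence after 30 min at room temperature indicated cytotoxicity.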

[17] = qHTS assay to identify small molecule antagonists of the progesterone receptor (PR) signaling pathway - cell viability counter screen (AID 1346798); further: nearly all actives have a fitted effect of over 50% in size; further: potency means the concentration at half of the fitted maximal effect
Method in brief: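 Luminescence readout (CellTiter-Glo, 30 min, RT) of viability in PR-UAS-bla HEK293T cells exposed to compound and R5020 agonist for 16 hr at 37C, 5% CO2; run in the same wells as the beta-lactamase reporter read.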

[18] = qHTS assay to identify small molecule agonists of the progesterone receptor (PR) signaling pathway - cell viability counter screen (AID 1346799; calls by dose curve; further: nearly all actives have a fitted effect of over 45% in size; further: potency means the concentration at half of the fitted maximal effect)
Method in brief: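 HEK293T PR-UAS-bla, 3,000 cells/well, 2% charcoal-stripped FBS; 6 h settle, compound 16 h at 37C/5% CO2; LiveBLAzer 2 h RT, then CellTiter-Glo 30 min RT, luminescence read.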

[19] = qHTS assay to identify small molecule agonists or antagonists of the thyroid stimulating hormone receptor (TSHR) signaling pathway - wild type cell line counter screen (AID 1259384; calls by dose curve)
Method in brief: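 Wild-type HEK293 cells were plated 18 h at 37 C/5% CO2, pin-dosed with compound plus Ro20-1724 medium, held 30 min at room temperature, then given cAMP-d2 and anti-cAMP-cryptate; fluorescence was read after 1 h. Fifteen concentrations, triplicate.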

[20] = target: Androgen receptor (Homo sapiens) (UniProt P10275); assay: qHTS assay to identify small molecule agonists of the androgen receptor (AR) signaling pathway in the presence of an antagonist (AID 1259381; calls by dose curve; further: nearly all actives have a fitted effect of over 15% in size)
Chain of Androgen receptor (Homo sapiens) (P10275 whole entry, looked up): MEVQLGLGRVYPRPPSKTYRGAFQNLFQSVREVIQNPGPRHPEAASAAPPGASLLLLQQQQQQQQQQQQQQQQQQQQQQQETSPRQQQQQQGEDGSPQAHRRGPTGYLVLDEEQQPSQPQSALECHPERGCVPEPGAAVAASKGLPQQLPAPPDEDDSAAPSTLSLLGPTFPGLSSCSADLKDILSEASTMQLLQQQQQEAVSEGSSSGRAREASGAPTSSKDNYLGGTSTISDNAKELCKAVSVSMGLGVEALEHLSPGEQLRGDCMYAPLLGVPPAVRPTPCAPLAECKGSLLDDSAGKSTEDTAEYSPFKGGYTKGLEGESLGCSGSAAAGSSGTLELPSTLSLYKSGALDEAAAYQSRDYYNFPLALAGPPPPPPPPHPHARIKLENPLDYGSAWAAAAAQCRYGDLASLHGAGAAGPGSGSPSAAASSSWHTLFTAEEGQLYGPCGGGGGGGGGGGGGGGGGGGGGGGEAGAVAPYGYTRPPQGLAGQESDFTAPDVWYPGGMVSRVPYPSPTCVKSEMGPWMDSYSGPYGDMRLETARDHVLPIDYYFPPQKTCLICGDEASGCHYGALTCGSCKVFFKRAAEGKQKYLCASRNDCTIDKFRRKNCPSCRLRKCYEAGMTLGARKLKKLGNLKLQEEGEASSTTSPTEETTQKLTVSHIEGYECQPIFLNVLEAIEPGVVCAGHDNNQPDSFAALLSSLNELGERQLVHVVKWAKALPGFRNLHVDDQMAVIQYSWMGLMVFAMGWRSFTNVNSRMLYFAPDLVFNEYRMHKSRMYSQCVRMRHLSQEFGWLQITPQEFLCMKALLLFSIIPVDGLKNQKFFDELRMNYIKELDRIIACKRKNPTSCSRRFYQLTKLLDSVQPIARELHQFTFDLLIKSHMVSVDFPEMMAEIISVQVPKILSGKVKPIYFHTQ
Method in brief: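 Plated MDA-kb2 cells (3,000/well) were pre-incubated 5hr, given nilutamide (3.0uM final) or buffer, then dosed with compounds in DMSO at 15 concentrations. Luciferase activity was quantified by luminescence after 16hr at 37C.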

Measured: Potency

CCN1CCCC(OC(=O)C(c2ccccc2)c2ccccc2)C1 (stereo not drawn)
not listed: [16] | [17] | [18] | [19] | [20]
inactive: all other assays above

O=C(O)/C=C/c1ccc(Cn2ccnc2)cc1
not listed: [6] | [7] | [19] | [20]
inactive: all other assays above

COc1ccc(N=[N+]([O-])c2ccc(OC)cc2)cc1
not listed: [3] | [9] | [16] | [17] | [18] | [20]
inactive: all other assays above

N#CC1(O)CCCCC1
active: [1] 12.3 µM
not listed: [6] | [11] | [14] | [15] | [20]
inactive: all other assays above

O=[N+]([O-])c1ccc(Oc2ccc([N+](=O)[O-])cc2)cc1
active: [10] 3.94 µM
not listed: [7] | [14] | [15] | [17] | [18] | [19] | [20]
inactive: all other assays above

COC(=O)c1ccc(C(=O)OC)c(C(=O)OC)c1
not listed: [6] | [10] | [14] | [15] | [20]
inactive: all other assays above

CCc1cc(S(=O)(=O)O)c2cc(C(C)C)cccc1-2
not listed: [6] | [7] | [20]
inactive: all other assays above

Cc1c(C)n(CCN(C)C)c2ccc(C(=O)OCCN(C)C)cc12
not listed: [7] | [9] | [10] | [16] | [17] | [18] | [19] | [20]
inactive: all other assays above

O=Cc1ccccc1[N+](=O)[O-]
not listed: [3] | [6] | [14] | [15] | [18] | [20]
inactive: all other assays above

Cc1ccccc1C(=O)O
not listed: [6] | [7] | [14] | [15] | [19] | [20]
inactive: all other assays above

COc1ccc2cc(C=O)ccc2c1
not listed: [2] | [10] | [11]
inactive: all other assays above

CC(C=O)Cc1ccc(C(C)C)cc1 (stereo not drawn)
not listed: [6] | [11] | [20]
inactive: all other assays above

Oc1cc(O)c2c(c1)O[C@H](c1ccc(O)c(O)c1)[C@H](O)C2
not listed: [6] | [14] | [15] | [20]
inactive: all other assays above

N#CCc1ccccc1[N+](=O)[O-]
not listed: [6] | [18] | [20]
inactive: all other assays above

C#CC(C)(O)CC(C)C (stereo not drawn)
not listed: [6] | [7] | [11] | [20]
inactive: all other assays above

c1ccc(CCCc2ccccn2)cc1
not listed: [6] | [7] | [20]
inactive: all other assays above

O=c1[nH]c(=O)n([C@H]2O[C@H](CO)[C@@H](O)[C@@H]2O)cc1/C=C\Br
not listed: [2] | [3] | [7] | [19]
inactive: all other assays above

Nc1[nH]c(=O)ncc1F
not listed: [2] | [7] | [14] | [15] | [16] | [19] | [20]
inactive: all other assays above

O=C(O)c1ccccc1-c1ccc(C(F)(F)F)cc1
not listed: [2] | [3] | [20]
inactive: all other assays above

CN(C)N=Nc1ccccc1
not listed: [2] | [6] | [7] | [20]
inactive: all other assays above

OCC(CO)(CO)COCC(CO)(CO)CO
not listed: [2] | [3] | [11] | [20]
inactive: all other assays above

Nc1nc2c(ncn2CCC(CO)CO)c(=O)[nH]1
not listed: [2] | [7] | [20]
inactive: all other assays above

c1ccc(SCCSc2ccccc2)cc1
not listed: [2] | [6] | [7] | [10]
inactive: all other assays above

CCCCCCOC(=O)c1ccccc1O
active: [17] 24.3 µM | [18] 30.6 µM
not listed: [2] | [9] | [10] | [16] | [19]
inactive: all other assays above

C=C(C)C(=O)NCCCN(C)C
not listed: [2] | [6] | [7] | [11] | [19] | [20]
inactive: all other assays above

OC/C=C/c1ccccc1
not listed: [2] | [6] | [7] | [11] | [14] | [15] | [19] | [20]
inactive: all other assays above

N#CCN(CC#N)CCN(CC#N)CC#N
not listed: [2] | [6] | [7] | [19] | [20]
inactive: all other assays above

C=CCn1c(=O)n([C@@H]2O[C@H](CO)[C@@H](O)[C@H]2O)c2nc(N)[nH]c(=O)c21
not listed: [2] | [6] | [18] | [19]
inactive: all other assays above

CCCCCCC(=O)OCC
not listed: [2] | [16] | [20]
inactive: all other assays above

C1=C\CC/C=C\CC/C=C\CC/1
not listed: [2] | [6] | [7] | [14] | [15] | [19] | [20]
inactive: all other assays above
